# Measured values as given in the antibiotic and cytotoxicity screens of Wong et al. (2023).
# Out of some 39,000 compounds screened, about 1,500 (3.8%) were called active. This excerpt belongs to a sample that is enriched for actives.
# Tested on: HSkMC (human skeletal muscle cells)
# Experiment: cytotoxicity call (relative viability < 0.9)
# Conditions: 10 µM
row,SMILES,cytotoxicity call
1,COc1ccc(S(=O)(=O)Nc2ccc3c(c2)C(=O)N([C@H](C)CO)C[C@H](C)[C@@H](CN(C)C(=O)Nc2c(C)noc2C)OCCCC[C@H](C)O3)cc1,inactive
2,C[C@H]1CN([C@@H](C)CO)C(=O)c2cccc(NC(=O)c3nc4ccccc4s3)c2O[C@H]1CN(C)S(=O)(=O)c1cn(C)cn1,active
3,COc1ccccc1C#Cc1ccc2c(c1)O[C@@H](CN(C)Cc1ccncc1)[C@H](C)CN([C@@H](C)CO)S2(=O)=O,active
4,CNC(=O)c1cccc(S(N)(=O)=O)c1,inactive
5,COc1ccc(-c2coc3cc(O)cc(OC)c3c2=O)cc1,inactive
6,CCc1nc2ccc(C(=O)NCCOc3ccc(OC)cc3)cn2c1N(CC)Cc1cccc(Br)c1,inactive
7,C[C@H](CO)N1C[C@H](C)[C@@H](CN(C)Cc2ccc(Cl)c(Cl)c2)OCCCC[C@H](C)Oc2ccc(NC(=O)Nc3ccc4c(c3)OCO4)cc2C1=O,active
8,C[C@@H]1CN([C@H](C)CO)C(=O)c2cc(NC(=O)Nc3ccc(C(F)(F)F)cc3)ccc2O[C@@H](C)CCCCO[C@H]1CN(C)Cc1ccc(Cl)c(Cl)c1,inactive
9,CC(C)NC(=O)Nc1ccc2c(c1)C(=O)N(C)[C@H]1CC[C@H](CC(=O)NCc3ccc(F)cc3)O[C@H]1CO2,inactive
10,C[C@@H]1CCCCO[C@H](CN(C)C(=O)Nc2cccc3ccccc23)[C@@H](C)CN([C@H](C)CO)C(=O)c2cc(NC(=O)Nc3ccc(C(F)(F)F)cc3)ccc2O1,inactive
11,Cn1cnc(CCNC(=O)C[C@H]2CC[C@H]3[C@@H](COC[C@H](O)CN3C(=O)Nc3ccc(Cl)cc3)O2)c1,inactive
12,COC(=O)CCC(C)C1CCC2C3C(O)CC4CC(O)CCC4(C)C3CC(O)C12C (centres undefined),inactive
13,C[C@@H]1CN([C@H](C)CO)S(=O)(=O)c2ccc(C3=CCCC3)cc2O[C@@H]1CN(C)C(=O)c1cnccn1,inactive
14,C[C@@H]1CN([C@H](C)CO)C(=O)Cc2cc(NC(=O)Nc3ccc(C(F)(F)F)cc3)ccc2O[C@@H]1CN(C)Cc1ccc(Cl)c(Cl)c1,active
15,Cc1ccccc1S(=O)(=O)N1C[C@@H](O)COC[C@H]2O[C@H](CC(=O)N3CCOCC3)CC[C@@H]21,inactive
16,N#C[C@@H]1[C@H](c2ccc(C#Cc3ccccn3)cc2)[C@@H](CO)N1C(=O)CN1CCOCC1,inactive
17,CCC[C@@H](O)C#Cc1cnc2c(c1)C(=O)N([C@H](C)CO)C[C@H](C)[C@H](CN(C)Cc1ccc3c(c1)OCO3)O2,inactive
18,Cc1noc(C)c1NC(=O)N(C)C[C@H]1Oc2ccc(NC(=O)C3CC3)cc2CC(=O)N([C@@H](C)CO)C[C@H]1C,inactive
19,C=CCOC(=O)[C@H]1[C@@H]2C(=O)O[C@@H](c3ccccc3)[C@@H](c3ccccc3)N2[C@@H](c2ccc(OCCOC(=O)[C@H]3C[C@H]4C(=O)N[C@@H](Cc5ccccc5)C(=O)N4[C@H]3c3cccc(OCCO)c3)cc2)[C@]12C(=O)Nc1ccc(I)cc12,inactive
20,COc1ccc2c3c([nH]c2c1)[C@@H](CO)N(C[C@]13CN(CC2CCCCC2)C1)C(=O)Nc1cccc(c1)F,active

row,SMILES,cytotoxicity call
1,Cc1noc(C)c1NC(=O)Nc1ccc2c(c1)C(=O)N([C@H](C)CO)C[C@@H](C)[C@H](CN(C)C(=O)Nc1ccc(C(F)(F)F)cc1)O2,inactive
2,C[C@H](CO)N1C[C@H](C)[C@H](CN(C)C(=O)C2CCCCC2)OCCCC[C@H](C)Oc2ccc(NS(=O)(=O)c3ccc(Cl)cc3)cc2C1=O,inactive
3,C[C@H]1CN([C@@H](C)CO)C(=O)Cc2cc(NC(=O)Nc3ccc(C(F)(F)F)cc3)ccc2O[C@H]1CN(C)CC1CCCCC1,active
4,COc1ccc(NC(=O)N(C)C[C@H]2Oc3c(NC(=O)Nc4cccc5ccccc45)cccc3C(=O)N([C@@H](C)CO)C[C@@H]2C)cc1,active
5,C=CCC[C@@H](Cc1ccc(F)cc1)C(=O)O[C@H](CNC(=O)[C@H](CC=C)CC(=O)N(CCO)Cc1ccccc1)c1ccccc1,inactive
6,CCS(=O)(=O)Nc1ccc2c(c1)C(=O)N(C)[C@@H]1CC[C@H](CC(=O)N[C@H]3CCN(Cc4ccccc4)C3)O[C@H]1CO2,inactive
7,O=C(/C=C/c1cccc(-c2cn(-c3cccc(C(=O)N4CCC5(CC4)C(=O)NCN5c4ccccc4)c3)nn2)c1)NO,inactive
8,O=C1O[C@@H](c2ccccc2)[C@@H](c2ccccc2)N2[C@@H](c3ccc(O)cc3)[C@]3(C(=O)Nc4ccc(C#CC5(O)CCCCCC5)cc43)[C@@H](C(=O)N3CCCCCCC3)[C@H]12,inactive
9,O=C(C[C@@H]1CC[C@@H]2[C@H](COC[C@@H](O)CN2C(=O)c2cnccn2)O1)N1CCN(c2ccccc2)CC1,inactive
10,Cc1noc(C)c1S(=O)(=O)N(C)C[C@@H]1Oc2ccc(NC(=O)NC3CCCCC3)cc2CC(=O)N([C@H](C)CO)C[C@H]1C,inactive
11,Cc1noc(C)c1S(=O)(=O)N(C)C[C@H]1Oc2ccc(NC(=O)NC3CCCCC3)cc2CC(=O)N([C@@H](C)CO)C[C@H]1C,inactive
12,C[C@H](CO)N1C[C@H](C)[C@H](CN(C)C(=O)Nc2ccc(C(F)(F)F)cc2)OCCCC[C@H](C)Oc2ccc(NS(=O)(=O)c3ccc(Cl)cc3)cc2C1=O,inactive
13,C[C@H](CO)N1C[C@H](C)[C@@H](CN(C)Cc2ccc(C(=O)O)cc2)Oc2ccc(NC(=O)Nc3ccc(C(F)(F)F)cc3)cc2C1=O,inactive
14,C[C@@H]1CN([C@@H](C)CO)C(=O)c2cc(NC(=O)Nc3ccccc3)ccc2O[C@@H]1CN(C)C(=O)Nc1ccc(C(F)(F)F)cc1,inactive
15,O=C(C[C@@H]1CC=CC[C@H](NC(=O)OCC2c3ccccc3-c3ccccc32)C(=O)OC[C@H](Cc2ccccc2)NC1=O)N[C@@H](CO)Cc1ccccc1,inactive
16,Nc1ncnc(Cl)c1N,inactive
17,C[C@H](CO)N1C[C@H](C)[C@@H](CN(C)Cc2ccc(-c3ccccc3)cc2)Oc2ccc(NC(=O)Nc3ccc(F)cc3)cc2C1=O,inactive
18,Cn1cnc(-c2cc3nccc(Oc4ccc(NC(=S)NC(=O)Cc5ccccc5)cc4F)c3s2)c1,inactive
19,C[C@@H]1CCCCO[C@H](CN(C)Cc2ccccc2)[C@@H](C)CN([C@H](C)CO)C(=O)c2cc(NS(=O)(=O)c3ccccc3)ccc2O1,inactive
